Laboratory results from PubChem BioAssay (Tox21).
“And” between values parts separate entries of the source, which are not always exact repeats. Equal entries are not always repeated. Inconclusive results are not listed. A structure can be active in one record and inactive in another. The source made the active and inactive calls. The call rests on the fitted dose curve; in most records, active means well fitted curve in the direction sought with a large enough effect in the repeat runs; inconclusive means weak or mixed curves; inactive means no such curve, though single readings can be large; an effect the other way counts as inactive or inconclusive.

What was measured:
[1] = qHTS RealTime-Glo MT Cell Viability Assay in HepG2 cells - 40 hour (AID 1224870); further: nearly all actives have a fitted effect of over 50% in size; further: potency means the concentration at half of the fitted maximal effect
Outline: (§1)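 HepG2 cells mixed with RealTime-Glo MT reagents (NanoLuc plus cell-permeant prosubstrate) were seeded at 600 cells/well, incubated 5 h at 37 C/5% CO2, then pinned with compounds in DMSO; nonlytic luminescence tracked viability during 40 h treatment.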

[2] = A CellTox Green Cytotoxicity Assay to monitor cytotoxicity in HEK293 cells - 40 hour (AID 1224871); further: nearly all actives have a fitted effect of over 45% in size; further: potency means the concentration at half of the fitted maximal effect
Outline: (§2)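 Cells (HEK293, 600/well) and dye reagent are dispensed together. After 5 h at 37 C, 23 nL compound is pinned in. Plates stay at 37 C for 40 h with fluorescence read at 0h, 8h, 16h, 24h, 32h and 40h.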

[3] = qHTS RealTime-Glo MT Cell Viability Assay in HepG2 cells - 8 hour (AID 1224873); further: nearly all actives have a fitted effect of over 55% in size; further: potency means the concentration at half of the fitted maximal effect
Outline: as §1

[4] = A CellTox Green Cytotoxicity Assay to monitor cytotoxicity in HEK293 cells - 24 hour (AID 1224875); further: nearly all actives have a fitted effect of over 45% in size; further: potency means the concentration at half of the fitted maximal effect
Outline: as §2

[5] = qHTS RealTime-Glo MT Cell Viability Assay in HepG2 cells - 32 hour (AID 1224877); further: nearly all actives have a fitted effect of over 55% in size; further: potency means the concentration at half of the fitted maximal effect
Outline: (§3)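 Compound treatment began 5 h after plating HepG2 cells (600/well) with NanoLuc luciferase and prosubstrate. Plates stayed at 37 C for 40 h; luminescence was captured at six time points, 0 h through 40 h.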

[6] = A CellTox Green Cytotoxicity Assay to monitor cytotoxicity in HepG2 cells - 40 hour (AID 1224879); further: nearly all actives have a fitted effect of over 40% in size; further: potency means the concentration at half of the fitted maximal effect
Outline: (§4)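 Cells and non-lytic dye reagent are dispensed together (600 HepG2 cells/well) and incubated 5 h before DMSO compound transfer. Kinetic fluorescence is then recorded in the same wells during 40 h at 37 C.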

[7] = A CellTox Green Cytotoxicity Assay to monitor cytotoxicity in HEK293 cells - 32 hour (AID 1224881); further: nearly all actives have a fitted effect of over 40% in size; further: potency means the concentration at half of the fitted maximal effect
Outline: as §2

[8] = A CellTox Green Cytotoxicity Assay to monitor cytotoxicity in HepG2 cells - 0 hour (AID 1224882); further: nearly all actives have a fitted effect of over 35% in size; further: potency means the concentration at half of the fitted maximal effect
Outline: as §4

[9] = A CellTox Green Cytotoxicity Assay to monitor cytotoxicity in HepG2 cells - 32 hour (AID 1224883); further: nearly all actives have a fitted effect of over 50% in size; further: potency means the concentration at half of the fitted maximal effect
Outline: as §4

[10] = A CellTox Green Cytotoxicity Assay to monitor cytotoxicity in HEK293 cells - 8 hour (AID 1224884); further: nearly all actives have a fitted effect of over 35% in size; further: potency means the concentration at half of the fitted maximal effect
Outline: as §2

[11] = qHTS RealTime-Glo MT Cell Viability Assay in HepG2 cells - 16 hour (AID 1224885); further: nearly all actives have a fitted effect of over 50% in size; further: potency means the concentration at half of the fitted maximal effect
Outline: as §3

[12] = qHTS RealTime-Glo MT Cell Viability Assay in HEK293 cells - 24 hour (AID 1224886); further: nearly all actives have a fitted effect of over 50% in size; further: potency means the concentration at half of the fitted maximal effect
Outline: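 Quantitative high-throughput screen of the Tox21 10K library in HEK293: cells and RealTime-Glo reagents plated together, compound added at 5 h, luminescence monitored through 40 h at 37 C.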

[13] = A CellTox Green Cytotoxicity Assay to monitor cytotoxicity in HEK293 cells - 16 hour (AID 1224888); further: nearly all actives have a fitted effect of over 35% in size; further: potency means the concentration at half of the fitted maximal effect
Outline: as §2

[14] = qHTS RealTime-Glo MT Cell Viability Assay in HepG2 cells - 0 hour (AID 1224889); further: nearly all actives have a fitted effect of over 50% in size; further: potency means the concentration at half of the fitted maximal effect
Outline: as §3

[15] = qHTS RealTime-Glo MT Cell Viability Assay in HEK293 cells - 40 hour (AID 1224874); conditions: RealTime-Glo luminescence; max response: stronger effect = lower value; further: nearly all actives have a fitted effect of over 50% in size; further: potency means the concentration at half of the fitted maximal effect
Outline: (§5)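 Real-time viability in HEK293: signal arises when living cells convert a prosubstrate for NanoLuc in the medium, so luminescence tracks viable cell number. Compound (23 nL, DMSO) added 5 h post-seeding; kinetic reads at 0–40 h, 37 C.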

[16] = A CellTox Green Cytotoxicity Assay to monitor cytotoxicity in HepG2 cells - 16 hour (AID 1224876); further: nearly all actives have a fitted effect of over 45% in size; further: potency means the concentration at half of the fitted maximal effect
Outline: as §4

[17] = A CellTox Green Cytotoxicity Assay to monitor cytotoxicity in HepG2 cells - 24 hour (AID 1224878); further: nearly all actives have a fitted effect of over 45% in size; further: potency means the concentration at half of the fitted maximal effect
Outline: as §4

[18] = qHTS RealTime-Glo MT Cell Viability Assay in HEK293 cells - 0 hour (AID 1224880); further: nearly all actives have a fitted effect of over 45% in size; further: potency means the concentration at half of the fitted maximal effect
Outline: as §5

[19] = qHTS RealTime-Glo MT Cell Viability Assay in HEK293 cells - 8 hour (AID 1224887)
Outline: as §5
On the % scale 0 is the no-effect control and ±100 the full control effect.

Nc1ccccc1N
active: Potency [2] 50.1 µM | Potency [4] 50.1 µM | Potency [6] 28.2 µM | Potency [7] 50.1 µM | Potency [9] 50.1 µM | Potency [10] 50.1 µM | Potency [13] 50.1 µM
50.1 µM (active) and inactive: Potency [8]
inactive: Potency [1] | Potency [3] | Potency [5] | Potency [11] | Potency [12] | Potency [14]

CC(=O)c1ccccn1
inactive: Potency [1] | Potency [2] | max response [15] 3.52% and 4.42% | Potency [4] | Potency [16] | Potency [5] | Potency [17] | Potency [6] | Potency [18] | Potency [7] | Potency [8] | Potency [9] | Potency [10] | Potency [11] | Potency [12] | Potency [19] | Potency [13] | Potency [14]

CCCCC(CC)COCC1CO1 (configuration not stated)
inactive: Potency [1] | Potency [2] | Potency [3] | Potency [4] | Potency [5] | Potency [6] | Potency [18] | Potency [7] | Potency [8] | Potency [9] | Potency [10] | Potency [11] | Potency [12] | Potency [13] | Potency [14]

CC(C)Oc1ccc2c(=O)c(-c3ccccc3)coc2c1
active: Potency [12] 12 µM
inactive: Potency [1] | Potency [2] | Potency [4] | Potency [16] | Potency [5] | Potency [17] | Potency [6] | Potency [18] | Potency [7] | Potency [8] | Potency [9] | Potency [10] | Potency [11] | Potency [13] | Potency [14]

COC(C)COC(C)COC(C)CO (configuration not stated)
inactive: Potency [1] | Potency [2] | Potency [3] | max response [15] 0.372% and 18.3% | Potency [4] | Potency [5] | Potency [6] | Potency [18] | Potency [7] | Potency [8] | Potency [9] | Potency [10] | Potency [11] | Potency [12] | Potency [13] | Potency [14]

CC(=O)C1(C)CC2=C(CCCC2(C)C)CC1C (configuration not stated)
active: Potency [2] 41.6 µM
inactive: Potency [1] | Potency [3] | max response [15] -4.9% and 2.42% | Potency [16] | Potency [5] | Potency [17] | Potency [6] | Potency [18] | Potency [8] | Potency [9] | Potency [10] | Potency [11] | Potency [12] | Potency [19] | Potency [13] | Potency [14]

COC(=O)C1=C(C)NC(C)=C(C(=O)OCCN(C)Cc2ccccc2)C1c1cccc([N+](=O)[O-])c1 (configuration not stated)
active: Potency [1] 43.4 µM | Potency [3] 24.4 µM and 19 µM | Potency [15] 24.4 µM and 16.9 µM | Potency [5] 43.4 µM | Potency [18] 5.46 µM and 6.01 µM | Potency [11] 24.4 µM and 10.7 µM | Potency [12] 21.7 µM and 19 µM | Potency [14] 6.13 µM and 3.38 µM
48.7 µM (active) and inactive: Potency [6] | Potency [9]
inactive: Potency [2] | Potency [4] | Potency [7] | Potency [8] | Potency [10] | Potency [13]

CC(CCC(=O)O)(c1ccc(O)cc1)c1ccc(O)cc1
inactive: Potency [1] | Potency [2] | max response [15] -1.02% and 0.133% | Potency [4] | Potency [5] | Potency [17] | Potency [6] | Potency [18] | Potency [7] | Potency [8] | Potency [9] | Potency [10] | Potency [11] | Potency [12] | Potency [19] | Potency [13] | Potency [14]

CCCc1c(OCCCCc2nn[nH]n2)ccc(C(C)=O)c1O
inactive: Potency [1] | Potency [2] | Potency [3] | Potency [4] | Potency [16] | Potency [5] | Potency [17] | Potency [6] | Potency [18] | Potency [7] | Potency [8] | Potency [9] | Potency [10] | Potency [11] | Potency [12] | Potency [19] | Potency [13] | Potency [14]

Cc1[nH]c(=O)c(C#N)cc1-c1ccncc1
inactive: Potency [1] | Potency [2] | Potency [3] | Potency [4] | Potency [16] | Potency [5] | Potency [6] | Potency [18] | Potency [7] | Potency [8] | Potency [9] | Potency [10] | Potency [11] | Potency [12] | Potency [19] | Potency [13] | Potency [14]

COC(=O)CCC(=O)OC
inactive: Potency [1] | Potency [2] | max response [15] -3.79% and 17.6% | Potency [4] | Potency [16] | Potency [5] | Potency [6] | Potency [18] | Potency [7] | Potency [8] | Potency [9] | Potency [10] | Potency [11] | Potency [12] | Potency [13] | Potency [14]

Cc1ccc2c(n1)Oc1ccc(C(C)C(=O)OCC(=O)N(C)C)cc1C2 (configuration not stated)
inactive: Potency [1] | Potency [2] | Potency [4] | Potency [5] | Potency [17] | Potency [6] | Potency [18] | Potency [7] | Potency [8] | Potency [9] | Potency [10] | Potency [11] | Potency [12] | Potency [19] | Potency [13] | Potency [14]

O=C(Nc1ccc([N+](=O)[O-])cc1Cl)c1cc(Cl)ccc1O
inactive and 29.3 nM (active): Potency [16]
active: Potency [2] 24.5 µM and 13.1 µM | Potency [17] 5.49 µM | Potency [6] 4.9 µM and 2.33 µM | Potency [7] 38.9 µM | Potency [9] 4.9 µM and 2.93 µM | Potency [12] 5.49 µM and 1.04 µM
inactive: Potency [4] | cytotoxicity [17] 38% [at 15.8 µM] | Potency [18] | Potency [8] | Potency [10] | Potency [11] | Potency [19] | Potency [13] | Potency [14]
